CBX7 AlphaScr = CBX7 chromodomain binding inhibitors, primary screen, biochemical, AlphaScreen. Chromobox protein homolog 7 (Homo sapiens), O95931. AlphaScreen His6-CBX7 / biotin-H3K27me3 peptide binding; stronger effect = lower value. normalised signal (fraction of DMSO) (concentration not given with the values). 66,000 tested, 1.1% active; in the data active = normalised signal below about 0.5
Target sequence (O95931 whole entry, looked up): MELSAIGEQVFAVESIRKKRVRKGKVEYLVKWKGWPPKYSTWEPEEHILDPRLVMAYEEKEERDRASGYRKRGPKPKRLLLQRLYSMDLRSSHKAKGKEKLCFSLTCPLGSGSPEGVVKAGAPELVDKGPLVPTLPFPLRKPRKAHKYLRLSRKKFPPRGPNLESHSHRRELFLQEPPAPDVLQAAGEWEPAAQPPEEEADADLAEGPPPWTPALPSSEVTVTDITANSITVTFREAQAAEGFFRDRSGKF
An asterisk follows results filed as active; ! = a repeat was not active. The entries come from a sample that favours hits as a whole.

SMILES	CBX7 AlphaScr
CC1CCCCC1NC(=O)C(C)C1Sc2ccccc2NC1=O (stereo not drawn)	1
CCOC(=O)c1cnc2ccc(OC)cc2c1Nc1ccc(C)c(C)c1	1.1
Cc1ccccc1C(=O)Nc1ccc2oc(-c3ccccc3)nc2c1	1
CC(=O)Nc1ccc(N2C(=O)CC(NCCN3CCOCC3)C2=O)cc1 (stereo not drawn)	0.94
O=C(Cn1nc(-c2ccc(Cl)cc2)ccc1=O)N1CCN(Cc2ccccc2)CC1	0.98
O=c1[nH]c2ccc(NCc3ccc(OCc4ccc(Cl)cc4)cc3)cc2[nH]1	0.86
COc1ccccc1C(=O)N1CC(=O)Nc2ccc(F)cc2C1c1ccccc1 (stereo not drawn)	1.1
Cc1ccc(-c2nn(-c3ccccc3)c3nc(C)cc(C(F)(F)F)c23)cc1	1.2
COc1ccc(C2CC(c3ccccc3OC(F)F)n3ncnc3N2)cc1 (stereo not drawn)	0.97
COCCCNC(=O)C1CCC(=O)N1Cc1ccc(C)cc1 (stereo not drawn)	0.98
COc1cccc(N2CCN(C(=O)c3ccc4c(c3)NC(=O)c3ccccc3N4)CC2)c1	0.6
c1ccc(-c2csc(Nc3ccc4c(c3)OCO4)n2)cc1	0.37*!
Cc1ccc(C)c(NC(=O)CSc2nccn2-c2ccc(Cl)cc2)c1	0.8
O=C(NC(c1ccccc1)c1ccccc1)C1CCCN(S(=O)(=O)c2cccc3cccnc23)C1 (stereo not drawn)	0.88
CCn1cc(C(=O)N2CCCCC2)c(=O)c2ccc(C)nc21	1.1
CCOc1ccc(CNC(=O)Nc2cccs2)cc1	0.96
Cc1ccc(-c2noc(CCC(=O)NC(C)CCc3ccccc3)n2)cc1 (stereo not drawn)	1.1
Fc1ccc(Nc2c(-c3ccccn3)nc3ccc(Cl)cn23)cc1	0.86
Fc1ccc(NCc2nc3ccccc3n2CCOc2ccccc2)cc1	0.96
CCCn1cnc2cc(NCc3ccccc3OC)ccc21	0.58
COc1ccc(CCNc2oc(COc3ccc(Cl)cc3)nc2C#N)cc1OC	0.95
Cc1ccc(CCNC(=O)c2ccc3c(c2)NC(=O)C2CCCN32)cc1 (stereo not drawn)	0.99
Cc1cccc(OCC(O)Cn2cnc3cc(C)c(C)cc32)c1 (stereo not drawn)	0.045*
COCCN1Cc2cccc(C(=O)Nc3cc(F)ccc3F)c2C1=O	1.1
Clc1ccc(-c2csc(Nc3ccc4c(c3)OCO4)n2)cc1	0.64
SMILES	CBX7 AlphaScr
CC1CCc2oc3ccc(NS(=O)(=O)c4cccs4)cc3c2C1 (stereo not drawn)	0.64
Cc1ccc(C(NC(=O)CCc2ccccc2)c2ccc3cccnc3c2O)cc1 (stereo not drawn)	0.071*
Oc1c(C(Nc2ccccn2)c2ccccc2)ccc2cccnc12 (stereo not drawn)	0.01*
COc1ccc(CNc2cc(C)nc3c(-c4ccccc4OC)c(C)nn23)cc1	1
COC(=O)c1c[nH]n2c(=O)c(Cc3ccc(F)cc3Cl)c(C)nc12	1.3
c1ccc(Cc2ccc(Oc3ncnc4sc5c(c34)CCCC5)cc2)cc1	1.3
Cc1[nH]c2ccc(OCc3ccccc3)cc2c1CCNC(=O)COc1ccc(F)cc1F	0.53
Cc1ccc(NCC(O)Cn2c3c(c4cc(C)ccc42)CCCC3)cc1 (stereo not drawn)	0.6
O=C(Cn1nc(-c2ccc(Cl)cc2)ccc1=O)NCCCN1CCCCCC1	1
CCCCC(NC(=O)c1ccccc1)c1nc2ccccc2[nH]1 (stereo not drawn)	1.2
COc1ccc(N2CCC(CNS(=O)(=O)c3cccc(Cl)c3)C2)cc1 (stereo not drawn)	0.47*
CN(CCc1ccccn1)C(=O)c1cnn2c(C(F)(F)F)cc(-c3ccco3)nc12	0.97
CCN(CCCNC(=O)CC(C(=O)N1CCc2ccccc21)n1ccnc1)c1cccc(C)c1 (stereo not drawn)	0.23*
Cc1cccc2nc(-c3ccccn3)c(Nc3ccc(C(C)C)cc3)n12	0.11*
O=C(NCCCn1ccnc1)c1cc(-c2ccc(Cl)c(Cl)c2)on1	0.89
COC(=O)c1ccc(C(=O)NCCc2c(C)[nH]c3ccc(OCc4ccccc4)cc23)cc1	0.82
COC(=O)c1c[nH]n2c(NC3CCCCC3)c(-c3cccs3)nc12	0.52
O=C(NC1CCN(Cc2ccccc2)CC1)C1CCN(S(=O)(=O)c2cnc[nH]2)CC1	1.1
O=C(CN1CCN(c2ccccc2)CC1)Nc1c2c(nc3c1CCC3)CCCC2	0.98
COCCNc1ncnc2c1c(-c1ccccc1)cn2-c1cccc(C(F)(F)F)c1	1
O=c1cc(-c2ccccc2)nc(Nc2nc3ccccc3o2)[nH]1	1.5
Fc1cccc(Cl)c1-c1noc(-c2cc(-c3ccncc3)nc3ccccc23)n1	0.92
COc1ccc(-c2c(-c3ccc(OC)cc3O)n[nH]c2C)cc1	0.66
O=C(O)c1cccc(-n2c(/C=C/c3ccc4c(c3)OCO4)nc3ccccc3c2=O)c1	0.97
OC1(c2ccc3c(c2)c2c4n3CCN(Cc3ccccc3)C4CCC2)CCCC1 (stereo not drawn)	0.37*
COc1ccc(NC(=O)c2c(NCc3cccnc3)sc3c2CCC(C)C3)c(OC)c1 (stereo not drawn)	0.46*
CCOC(=O)N1CCN(C(=O)c2cc(-c3ccc(C)c(C)c3)nc3ccccc23)CC1	0.94
CCOc1ccc(C(=O)N(Cc2ccccc2)C2CCS(=O)(=O)C2)cc1 (stereo not drawn)	0.96
COc1ccc(/C=C/c2cc(C(F)(F)F)[nH]c(=O)n2)cc1OC	0.88
